Results on 32 molecules are retold here after the supplement of paper PMC12632987.

The target of this experiment is T1, USP38, Q8NB14.
T1 chain: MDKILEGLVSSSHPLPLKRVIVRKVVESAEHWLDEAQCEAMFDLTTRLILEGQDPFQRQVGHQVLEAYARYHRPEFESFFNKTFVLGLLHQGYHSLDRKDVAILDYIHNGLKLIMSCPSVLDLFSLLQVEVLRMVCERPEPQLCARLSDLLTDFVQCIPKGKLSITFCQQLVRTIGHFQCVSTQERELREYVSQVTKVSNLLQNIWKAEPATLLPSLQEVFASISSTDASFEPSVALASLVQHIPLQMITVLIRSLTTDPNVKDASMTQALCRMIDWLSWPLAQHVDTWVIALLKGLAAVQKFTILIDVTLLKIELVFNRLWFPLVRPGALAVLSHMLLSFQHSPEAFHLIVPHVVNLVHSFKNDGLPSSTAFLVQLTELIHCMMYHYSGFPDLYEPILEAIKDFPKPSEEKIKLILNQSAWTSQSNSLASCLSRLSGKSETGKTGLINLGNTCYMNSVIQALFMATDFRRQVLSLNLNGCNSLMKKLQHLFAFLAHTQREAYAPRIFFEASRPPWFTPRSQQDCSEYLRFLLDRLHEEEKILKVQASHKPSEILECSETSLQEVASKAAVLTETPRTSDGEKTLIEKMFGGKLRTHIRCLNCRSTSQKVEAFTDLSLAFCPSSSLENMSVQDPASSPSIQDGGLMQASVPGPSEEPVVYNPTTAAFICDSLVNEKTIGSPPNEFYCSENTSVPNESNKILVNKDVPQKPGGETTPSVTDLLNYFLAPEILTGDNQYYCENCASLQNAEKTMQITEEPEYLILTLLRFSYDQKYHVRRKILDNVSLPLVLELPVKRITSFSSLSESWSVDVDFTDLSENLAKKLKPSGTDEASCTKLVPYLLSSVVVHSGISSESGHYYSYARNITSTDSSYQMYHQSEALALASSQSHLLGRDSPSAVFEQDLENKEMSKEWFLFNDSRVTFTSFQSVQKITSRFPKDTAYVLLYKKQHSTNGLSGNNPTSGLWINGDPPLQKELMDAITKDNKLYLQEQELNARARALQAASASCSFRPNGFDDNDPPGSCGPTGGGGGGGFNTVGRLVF
Put plainly: median log2 fold change of GCK-ALFA target abundance (FLAG IP / Myc IP barcode read proportion) (log2 ratio); each designed protein is fused to an ALFA-tag nanobody in HEK293 cells to bring the named protein to FLAG-tagged glucokinase (GCK); Myc marks an untargeted standard; higher = target protein stabilised (more abundant). The settings on record: target protein: 3xFLAG-MCP-GCK-ALFA reporter; HEK293 landing pad (RPLP). In short, it runs like this: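 Binders fused to an ALFA nanobody were recombined as a library into HEK293 landing-pad cells, which were induced with 2 μg mL^−1 doxycycline and then transfected to express a FLAG-tagged target and a Myc-tagged standard. After 48 h, circular RNA barcodes recovered by anti-FLAG and anti-Myc immunoprecipitation of lysates were reverse transcribed, amplified and sequenced. Each binder's target abundance is the median log2 ratio of FLAG to Myc barcode read proportions, from barcodes present at ≥10^−7 in both replicates, binders carrying ≥3 barcodes per replicate, a 10^−6 pseudocount and pooled replicates.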

B1: usp_38_diff_out_18_14_350 (protein)
chain: SEELEKQKLSNLKSLKEEVKKNTERLKKIVEKLKDDPESALSLLDTRIQALEGVIKYAEEVLKEAEEKGWEELAKAAKELIKEAEKAKKEAKELKKKLLE
Turning to B1, the “median log2 fold change” value is -0.185.

B2: usp_38_diff_out_18_28_370 (protein)
chain: SEEERERLEERLAALKAELDALIDRATAAATAALEAHPDDAEVWALIDALFDALGAAAAALNEARRLLREGGDLEEVERLLEQAEAHLAQARALLAQLEA
B2: the “median log2 fold change” value came out at 0.0316.

B3: usp_38_diff_out_18_28_375 (protein)
chain: SAATRAALEAELAALEARLDALIDEYVALANRVYEEHPDDAEALALLDAAADALGAAAAALAEARRLLRAGGDPAEVRARLAEARAALAEAEALLAQLKA
Regarding B3, the “median log2 fold change” value is -0.238.

B4: usp_38_diff_out_18_14_357 (protein)
chain: SEAELEAQREYLEAFLEAAEIVNEEAERIIEREREKRILSADRLALMLGGLRALAEEAEEKLREARELGFEELAERLEEALERLEENAERFEALLAERRA
In the case of B4, the “median log2 fold change” value is -0.477.

B5: usp_38_diff_out_18_28_367 (protein)
chain: SAAARAAAEARLAALTAELDELIDEATAEATAALTAHPDDAAVWALVDALFDALGAAAAALNRARELLREGGPLEEVEAALAQAEAELARARELLAQLRA
Regarding B5, the “median log2 fold change” value is 0.0424.

B6: usp_38_diff_out_18_28_369 (protein)
chain: SAAERAALEAELAALTARLDALIDEATAEATRRLTEHPDDEEVWELVDELFDALGAAAAALREARELLREGGPLAEVQAALDRARAALARAEALLAELKA
B6: the “median log2 fold change” value turned out to be 0.292.

B7: usp_38_diff_out_18_28_361 (protein)
chain: MEEERRELEEELRRLEEELERLITEATEAITRALTAHPDDEEVWKLVDELWDALGKAAAAINEARELLREGGPLEEVKAKLDEARKYLKEAKKLLEELKK
For B7, the “median log2 fold change” value was determined as 0.017.

B8: usp_38_diff_out_18_159_359 (protein)
chain: DEELLAELDKEILRDYSTSLAEEAKEKAKKAKDPEVKKLWAEVAKTAKYAAENLDNPEALAQAAKELTALTEELKKKGALNDREELQLQGLITLLNRVAA
Take B8: the “median log2 fold change” value was determined as 0.289.

B9: usp_38_diff_out_18_14_356 (protein)
chain: SEEEREATRLFIEARLAAAELVNADADKIIAYEKKHKNRSADTIEMMRGGLAAMAAELEEDLKLAKELGDEELAARLAAAQAELKARAAEFDALLAEKKA
Take B9: the “median log2 fold change” value was -0.0299.

B10: usp_38_diff_out_18_28_365 (protein)
chain: SEEERRELERRLEELTRRLDELIDEATEAATEALTAHPDDEEVWELVDRLFDALGAAAAALNRARELLREGGPLEEVEEELEEAERHLREAERLLEELRE
In the case of B10, the “median log2 fold change” value stood at 0.239.

B11: usp_38_diff_out_18_159_358 (protein)
chain: DAELLHQLNLELLKAHLKSWAENAEKKAKKTKTEVAKKVAELAKKALELFEKDPNSKEALKEILELAKEALELIKSDPSFNDRDKTSAAGLVVLAQEVLA
Take B11: the “median log2 fold change” value is 0.093.

B12: usp_38_diff_out_18_28_364 (protein)
chain: SAAERAALEAELKALTAELDALIDEATEVATEKLTEHPDDEEVWELVDKLFDALGAAAAALNKARELLREGGPLEEVKKQLAKAKEALAEAKKLLEELKK
Consider B12, for which the “median log2 fold change” value is 0.391.

B13: usp_38_diff_out_18_28_379 (protein)
chain: EEARREELERRLEELRRRLDELIDEATEAATEALTAHPDDEEVWELVDELFDTLGRAAAALERARRLLREGGPLEEVERALEEAERHLEEAEELLEELEE
For B13, the “median log2 fold change” value was -0.355.

B14: usp_38_diff_out_18_14_347 (protein)
chain: EEELAEQLKSNFESLTKEVEENTKRTKKIIEKLKDDKESAISLLETRIQALDGVITYAKEEKKEAEEKGFEELKAAAEKLIDAATKAKEELEKLLKELKK
As to B14, the “median log2 fold change” value is 0.152.

B15: usp_38_diff_out_18_28_372 (protein)
chain: SAAERAALEARLAALEAELNALIDEFVELAERVYEERADDEEALALLDRAWDALGAAAAALNRARELLREGGPAAEVQAQLDAAEAALAEAKALLAELKA
With B15, the “median log2 fold change” value was -0.142.

B16: usp_38_diff_out_18_14_351 (protein)
chain: EEELREQLLSNLKSLTKEVKENTERTKKIVEKLKDDPESASSLLDTRIQALEGVIKYAEEVLREAKEKGWEELAEAAKELIKEAKKAKEELKKLKEALKA
Turning to B16, the “median log2 fold change” value was -0.345.

B17: usp_38_diff_out_18_14_353 (protein)
chain: SEELREQLLSNLKTLKEEVRENRERTKRIVARLRDDPESARSLLESRIQAFKGVIKFAEELEKEAKEEGDEELLAAAKELKKEAEEALKELEALLAELDA
With B17, the “median log2 fold change” value is -0.0535.

B18: usp_38_diff_out_18_14_354 (protein)
chain: SEELREQTLSNLETLTADVEANTARLRRVVAALKDDPASARALLETRAQAMEGVIEYAERLEREAEEEGDEELLEAARRLRATAEAALAEIQALLAELDA
On to B18, for which the “median log2 fold change” value is -0.0379.

B19: usp_38_diff_out_18_28_366 (protein)
chain: SMEEREKLEKELEELKKELDALIDEATALATEALTAHPDDEEVWALVDELFDSLGKAAAHLNRARELLREGGPLEEVEKELKEAKEHLEKAKELLAKLKA
Turning to B19, the “median log2 fold change” value was -0.062.

B20: usp_38_diff_out_18_14_352 (protein)
chain: EEELREQLLSNLRSLTEEVRRNTERLKRIVEKLRDDPESALALLETRRQALEGVIRYAREVLREARERGWEELAEAAEELIRAAEEALEEAKRLEEELKK
Take B20: the “median log2 fold change” value was -0.239.

B21: usp_38_diff_out_18_28_363 (protein)
chain: EEERRRRLEAELEALRARLDALITEATAAITEALTAHPDDEEVWRLVDELLDALGRAAAALEEARRLLREGGPLEEVERLLREAERELERAERLLEELKA
For B21, the “median log2 fold change” value was -0.0876.

B22: usp_38_diff_out_18_28_360 (protein)
chain: MEERREELEKRLKELKAELDKLITEATAAITEALEAHPDDEEVWALVDKLWDALGKAAAAINEARELLREGGDLEEVEKLLKEAEKHLKKAKELLAELKA
For B22, the “median log2 fold change” value is 0.282.

B23: usp_38_diff_out_18_14_349 (protein)
chain: SEELREQTLSNLKSLKKEVEEVTERTERIVEKLRGDPEAARALLDTRIQALEGVIKYAEEVLKEAEEEGWEEVAKAAKELIEAAKEAKKRAEELRKELEE
B23: the “median log2 fold change” value was -0.113.

B24: usp_38_diff_out_18_28_378 (protein)
chain: AAAERAALEAELAALRAELDALIDEATEAATRALEAHPDDEEVWALVDELFDTLGAAAAALNEARRLLKEGGDLAEVKAALAAARDALARARELLAELKA
As to B24, the “median log2 fold change” value was -0.0434.

B25: usp_38_diff_out_18_28_376 (protein)
chain: SAAERARLEAELAALRAELDALIDEATATATEALEAHPDSEEVWALIDALFDALGAAAAALEEARRLLRAGGPLAEVQALLDRAREHLRRARELLAELKA
Turning to B25, the “median log2 fold change” value was -0.0614.

B26: usp_38_diff_out_18_28_374 (protein)
chain: SEEEREELERRLRELEERLDELIDEYVELAERVYLEHPDDAEKLALLDAAADALGAAAYHLREARRLLREGGDPEEVERELEKAEEALEEAERLLEELKA
With B26, the “median log2 fold change” value was -0.302.

B27: usp_38_diff_out_18_28_377 (protein)
chain: MEEERERLERELEELRERLDELIDEATEASLKKLEEEPDSEEVWELIDRLFDALGAAAAALREARELLKAGGPLEEVQRLLEEARRHLEEAERLLEELKE
B27: the “median log2 fold change” value was -0.388.

B28: usp_38_diff_out_18_28_368 (protein)
chain: SEEERRELERRLEELTKRLDELIDEATAESTRALTAHPDDEAVWALVDALFDALGAAAAALNRARELLREGGPLEEVQKELDRAEAALKEAEALLAELKA
For B28, the “median log2 fold change” value is 0.199.

B29: usp_38_diff_out_18_28_362 (protein)
chain: AAAERARLEARLRALGARLDALITDATAAVTAALTAHPDDAAVWALVDALWDALGKAAAAVNEARELLRAGGPAEEVERALEAAEAALAEAQALLAQLRA
On to B29, for which the “median log2 fold change” value was -0.0207.

B30: usp_38_diff_out_18_28_373 (protein)
chain: SEEEREELKKRLEELEKRLDELIDRYVELANRVYEEHPDDEEKLRLLDEAADALGEAAYHLREARRLLREGGPPEEVKKELEKAEEALKKAEELLKELEE
Turning to B30, the “median log2 fold change” value is 0.0573.

B31: usp_38_diff_out_18_14_348 (protein)
chain: SEELYEQELSNLKSLTEEVKKNTERLKKIVEKLKDDPESALSLLETREQALKGVIKYAEEVAKEAKKEGREELLKAAEELIKAAKEALAEAKKLREELLA
Turning to B31, the “median log2 fold change” value was -0.156.

B32: usp_38_diff_out_18_28_371 (protein)
chain: SAAERAALEARLAALEAELDALIDELVELAKEVYEEHADDEEKLALLDAAWDALGRAAGLLRRARELLREGGDPAEVAALLDAAEAALAEAKALLAELKK
On to B32, for which the “median log2 fold change” value is -0.371.
